{"source": "PubChem BioAssay (NCI)", "note": "Compounds without any hit were thinned out: in the full panel of roughly 83,000, 20% have a hit.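 Treatment: one concentration, 48 hours, 96-well format. Scoring: percent growth, with anything below 10 considered active.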 Active and inactive are the calls of the source."}
{"test_system": "SK-MEL-5 melanoma", "assay": "NCI-60 one-dose screen, 48 h (100 = growth as untreated, 0 = no growth, -100 = all killed)", "details": "10 µM unless noted"}
{"molecule": "CC(C)n1nc(C#Cc2cccc(O)c2)c2c(N)ncnc21", "growth": "-91.8% (active)"}
{"molecule": "COc1cc2c(=O)n(CCCn3ccnc3)c3c4cc5c(cc4ccc3c2cc1OC)OCO5", "growth": "-75.9% (active)"}
{"molecule": "O=C(/C=C/C12c3ccccc3C(c3ccccc31)C1C(=O)N(c3ccccc3)C(=O)C12)c1ccccc1", "note": "(stereo unspecified)", "growth": "-67.1% (active)"}
{"molecule": "O=C(CC12CC3CC(CC(C3)C1)C2)NCCOCCOCCOCCNC(=O)c1cc2c(o1)C(=O)c1ccccc1C2=O", "growth": "-98.4% (active)"}
{"molecule": "O=C1Nc2ccccc2/C1=N/N=C/c1ccc(OC2OC(CO)C(O)C(O)C2O)cc1", "note": "(stereo unspecified)", "growth": "103% (inactive)"}
{"molecule": "CC(=[N-])N1CCC[C@@H](Nc2c3ccccc3nc3ccccc23)C1.[Cl][Pt].[NH-]CCC[NH-]", "growth": "-84.4% (active)"}
{"molecule": "O=C1Nc2ccccc2/C1=N/N=C/c1c[nH]c2ccccc12", "growth": "76.8% (inactive)"}
{"molecule": "CNC1(C#N)CCN(Cc2ccccc2)CC1", "growth": "116% (inactive)"}
{"molecule": "COc1cc2c(cc1OC)-c1ccc3cc4c(cc3c1N(CCCn1ccnc1)C2)OCO4", "growth": "8.78% (active)"}
{"molecule": "NC(=O)c1c(NC(=O)c2ccccn2)sc2c1CCC(=O)C2", "growth": "-19.5% (active)"}
{"molecule": "NC(N)=N/N=C/c1ccc(Br)cc1", "growth": "13.2% (inactive)"}
{"molecule": "CCNCCNc1cc(C2CCCC2)c(C#N)c2nc3ccccc3n12", "growth": "-56.7% (active)"}
{"molecule": "CS(=O)(=O)c1ccc(-c2[nH]c3ccc(F)cc3c2/C=N/O)cc1", "growth": "103% (inactive)"}
{"molecule": "N=C(N)c1ccc(-c2ccc(-c3ccc(Cl)cc3Cl)o2)cc1", "growth": "72.5% (inactive)"}
{"molecule": "CC(=O)C(C(C)=O)c1nc2sc3cc(Cl)ccc3n2c(=N)c1C#N", "growth": "74.6% (inactive)"}
{"molecule": "Cc1ccc(/C=C(\\C#N)n2nnc3cc(Cl)c(Cl)cc32)cc1", "growth": "14% (inactive)"}
{"molecule": "O=S(=O)(NCCNc1cc(-c2c(-c3cccc(O)c3)nc3sccn23)ccn1)c1ccc(Br)cc1", "growth": "25.2% (inactive)"}
{"molecule": "COc1ccc(/C(C)=N/NS(=O)(=O)c2ccc(C)cc2)cc1OC", "growth": "103% (inactive)"}
{"molecule": "C=C(Cl)COC(=O)C(C)(C)O", "growth": "106% (inactive)"}
{"molecule": "CCc1c(C(=O)N[C@@H]2c3cc(Cl)ccc3CC[C@@H]2O)[nH]c(C)c1C(C)=O", "growth": "45% (inactive)"}
{"molecule": "COc1cc2nc(Nc3ccc(F)cc3)nc(N)c2cc1OC", "growth": "90.5% (inactive)"}
{"molecule": "c1ccc2c(c1)nc(-n1ccnc1)c1nc3ccccc3n12", "growth": "68.9% (inactive)"}
{"molecule": "COC(=O)/C(=C\\c1ccc(OC)cc1)C(=O)N1c2ccccc2Sc2ccccc21", "growth": "41.5% (inactive)"}
{"molecule": "CN1CCN(c2ccc(Nc3ncc(Cl)c(NC[C@@H]4CCCO4)n3)cc2)CC1", "growth": "31% (inactive)"}
{"molecule": "O=C(NC1CCOCC1)c1ccc2c(c1)CN(c1ncc(Cc3cccc(-n4cccn4)c3)s1)CC2", "growth": "31.5% (inactive)"}
{"molecule": "[2H]c1nc(Nc2ncc(F)c(-c3cc(F)c4nc(C)n(C(C)C)c4c3)n2)c([2H])c([2H])c1CN1CCN(C([2H])([2H])C([2H])([2H])[2H])CC1", "growth": "41.8% (inactive)"}
{"molecule": "COc1ccc(C2CC(c3cnccn3)=NN2)cc1OC", "note": "(stereo unspecified)", "growth": "100% (inactive)"}
{"test_system": "UACC-62 melanoma", "assay": "NCI-60 one-dose screen, 48 h (100 = growth as untreated, 0 = no growth, -100 = all killed)", "details": "10 µM unless noted"}
{"molecule": "CC(c1ccc(-n2cccn2)cc1)c1cnc(N2CCc3ccc(C(N)=O)cc3C2)s1", "note": "(stereo unspecified)", "growth": "57.3% (inactive)"}
{"molecule": "COc1cc2c(cc1OC)-c1ccc3cc4c(cc3c1N(CCCN1CCCCC1)C2)OCO4", "growth": "59.2% (inactive)"}
{"molecule": "C[C@@H](C[C@H](CCOCc1cccnc1)c1ccccc1)c1cc2ccccc2o1", "growth": "81.2% (inactive)"}
{"molecule": "N#Cc1c(N)n2c(nc1=Nc1ccc([N+](=O)[O-])cc1)sc1cc(Cl)ccc12", "growth": "53.1% (inactive)"}
{"molecule": "C=C1C(=O)O[C@H]2[C@H]1CC/C(C(=O)NCCCCCCCCNC(=O)/C1=C/CC[C@@]3(C)O[C@H]3[C@H]3OC(=O)C(=C)[C@@H]3CC1)=C\\CC[C@@]1(C)O[C@@H]21", "growth": "56.3% (inactive)"}
{"molecule": "O=C(NCCOCCOCCOCCNC(=O)c1cc2c(o1)C(=O)c1ccccc1C2=O)NC12CC3CC(CC(C3)C1)C2", "growth": "-93.6% (active)"}
{"molecule": "CCOc1ccc2nc(-c3cccc(OCC(=O)NC(C)C)c3)nc(Nc3ccc(-c4cn[nH]c4)cc3)c2c1", "growth": "-6.26% (active)"}
{"molecule": "CSc1ncc(C)c(Nc2ccc(Cl)cc2)n1", "growth": "99.4% (inactive)"}
{"molecule": "O=C1CCC(N2C(=O)c3cccc(NCCCC4CCN(CCNC(=O)c5cc6c(o5)C(=O)c5ccccc5C6=O)CC4)c3C2=O)C(=O)N1", "note": "(stereo unspecified)", "growth": "-96.2% (active)"}
{"molecule": "CCOC(=O)C1C(=O)C=C(c2cnccn2)CC1c1ccc(OC)c(OC)c1", "note": "(stereo unspecified)", "growth": "101% (inactive)"}
{"molecule": "OC(CBr)c1ccnc2ccccc12", "note": "(stereo unspecified)", "growth": "95.1% (inactive)"}
{"molecule": "O=C1N(c2ccccc2)C(=S)N[C@]12[C@H](c1ccccc1)C1CCCN1[C@]21C(=O)NC2C=CC(Cl)=C[C@H]21", "note": "(stereo partly specified)", "growth": "82.7% (inactive)"}
{"molecule": "CC(C)n1nc(C#Cc2cccc(O)c2)c2c(N)ncnc21", "growth": "-88.9% (active)"}
{"molecule": "COc1cc2c(=O)n(CCCn3ccnc3)c3c4cc5c(cc4ccc3c2cc1OC)OCO5", "growth": "-50.9% (active)"}
{"molecule": "O=C(/C=C/C12c3ccccc3C(c3ccccc31)C1C(=O)N(c3ccccc3)C(=O)C12)c1ccccc1", "note": "(stereo unspecified)", "growth": "1.31% (active)"}
{"molecule": "O=C(CC12CC3CC(CC(C3)C1)C2)NCCOCCOCCOCCNC(=O)c1cc2c(o1)C(=O)c1ccccc1C2=O", "growth": "-94.6% (active)"}
{"molecule": "O=C1Nc2ccccc2/C1=N/N=C/c1ccc(OC2OC(CO)C(O)C(O)C2O)cc1", "note": "(stereo unspecified)", "growth": "101% (inactive)"}
{"molecule": "CC(=[N-])N1CCC[C@@H](Nc2c3ccccc3nc3ccccc23)C1.[Cl][Pt].[NH-]CCC[NH-]", "growth": "-63.3% (active)"}
{"molecule": "O=C1Nc2ccccc2/C1=N/N=C/c1c[nH]c2ccccc12", "growth": "38.4% (inactive)"}
{"molecule": "CNC1(C#N)CCN(Cc2ccccc2)CC1", "growth": "92.5% (inactive)"}
{"molecule": "COc1cc2c(cc1OC)-c1ccc3cc4c(cc3c1N(CCCn1ccnc1)C2)OCO4", "growth": "-20.4% (active)"}
{"molecule": "NC(=O)c1c(NC(=O)c2ccccn2)sc2c1CCC(=O)C2", "growth": "-3.06% (active)"}
{"molecule": "NC(N)=N/N=C/c1ccc(Br)cc1", "growth": "36.3% (inactive)"}
{"molecule": "CCNCCNc1cc(C2CCCC2)c(C#N)c2nc3ccccc3n12", "growth": "-81.4% (active)"}
{"molecule": "CS(=O)(=O)c1ccc(-c2[nH]c3ccc(F)cc3c2/C=N/O)cc1", "growth": "91.2% (inactive)"}
{"molecule": "N=C(N)c1ccc(-c2ccc(-c3ccc(Cl)cc3Cl)o2)cc1", "growth": "72.1% (inactive)"}
{"molecule": "CC(=O)C(C(C)=O)c1nc2sc3cc(Cl)ccc3n2c(=N)c1C#N", "growth": "61.6% (inactive)"}
{"molecule": "Cc1ccc(/C=C(\\C#N)n2nnc3cc(Cl)c(Cl)cc32)cc1", "growth": "26.1% (inactive)"}
{"molecule": "O=S(=O)(NCCNc1cc(-c2c(-c3cccc(O)c3)nc3sccn23)ccn1)c1ccc(Br)cc1", "growth": "56.8% (inactive)"}
{"molecule": "COc1ccc(/C(C)=N/NS(=O)(=O)c2ccc(C)cc2)cc1OC", "growth": "105% (inactive)"}
{"molecule": "C=C(Cl)COC(=O)C(C)(C)O", "growth": "111% (inactive)"}
{"molecule": "CCc1c(C(=O)N[C@@H]2c3cc(Cl)ccc3CC[C@@H]2O)[nH]c(C)c1C(C)=O", "growth": "69.7% (inactive)"}
{"molecule": "COc1cc2nc(Nc3ccc(F)cc3)nc(N)c2cc1OC", "growth": "94% (inactive)"}
{"molecule": "c1ccc2c(c1)nc(-n1ccnc1)c1nc3ccccc3n12", "growth": "72% (inactive)"}
{"molecule": "COC(=O)/C(=C\\c1ccc(OC)cc1)C(=O)N1c2ccccc2Sc2ccccc21", "growth": "19.5% (inactive)"}
{"molecule": "CN1CCN(c2ccc(Nc3ncc(Cl)c(NC[C@@H]4CCCO4)n3)cc2)CC1", "growth": "38.5% (inactive)"}
{"molecule": "O=C(NC1CCOCC1)c1ccc2c(c1)CN(c1ncc(Cc3cccc(-n4cccn4)c3)s1)CC2", "growth": "64.5% (inactive)"}
{"molecule": "[2H]c1nc(Nc2ncc(F)c(-c3cc(F)c4nc(C)n(C(C)C)c4c3)n2)c([2H])c([2H])c1CN1CCN(C([2H])([2H])C([2H])([2H])[2H])CC1", "growth": "73.3% (inactive)"}
{"molecule": "COc1ccc(C2CC(c3cnccn3)=NN2)cc1OC", "note": "(stereo unspecified)", "growth": "103% (inactive)"}
